# Experimental data from PubChem BioAssay (NCATS).
# Several values for one entry are separate records, joined by “and”; a condition that tells them apart may be missing. Equal entries are not always repeated. Results filed as inconclusive are left out. Entries that show only a call come without a potency. Activity calls are given as the source filed them. Calls come from the whole dose curve; as a rule, active = well fitted curve in the direction sought with a large enough effect; inconclusive = small, poorly fitted or top-dose-only effect, or another doubt; inactive = no such curve, though single readings can be large; an effect the other way counts as inactive or inconclusive.
# How the values were obtained:
# [1] = Primary qHTS for small molecule stabilizers of the endoplasmic reticulum resident proteome: Secreted ER Calcium Modulated Protein (SERCaMP) assay (AID 1508630)
# How it was run: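 The SH-SY5Y reporter protocol was run at 3 concentrations up to 38.3 uM (primary) or 11 concentrations (follow-up): 16 h compound, 100 nM thapsigargin for 4 h, then extracellular luciferase luminescence.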
# [2] = Primary qHTS for inhibitors of nuclear receptor binding SET domain protein 2 (NSD2) in an isogenic RCH-ACV NSD2 p.E1099K mutant (9B) (AID 1645876); note: nearly all actives have a fitted effect of over 70% in size; note: potency is the fitted concentration of half-maximal effect
# [3] = Primary qHTS for inhibitors of nuclear receptor binding SET domain protein 2 (NSD2) in an RCH-ACV wild type WT cells (2C) (AID 1645877); note: nearly all actives have a fitted effect of over 70% in size; note: potency is the fitted concentration of half-maximal effect
# [4] = target: Rap guanine nucleotide exchange factor 3 (Homo sapiens) (UniProt O95398); test: Confirmatory qHTS for agonist of cAMP-regulated guanine nucleotide exchange factor 3 (EPAC1) (AID 1645881);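 note: EPAC1 catalysed release of BODIPY-GDP from Rap1B seen as fluorescence loss; nearly all actives have a fitted effect of over 75% in size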
# [5] = target: Rap guanine nucleotide exchange factor 4 (Homo sapiens) (UniProt Q8WZA2); test: Confirmatory qHTS for agonist of cAMP-regulated guanine nucleotide exchange factor 4 (EPAC2) (AID 1645884);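 note: nucleotide exchange releases bodipy-GDP from Rap1 and this lowers its fluorescence; nearly all actives have a fitted effect of over 65% in size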
# [6] = target: Rap guanine nucleotide exchange factor 4 (Homo sapiens) (UniProt Q8WZA2); test: Confirmatory qHTS for antagonist of cAMP-regulated guanine nucleotide exchange factor 4 (EPAC2) (AID 1645885); conditions: EPAC2 Rap1B-BODIPY-GDP exchange fluorescence, biochemical; note: potency is the fitted concentration of half-maximal effect; nearly all actives have a fitted effect of over 25% in size
# [7] = target: Catechol O-methyltransferase (Homo sapiens) (UniProt P21964); test: Confirmatory Screen for Target Class Profiling of Small Molecule Inhibitors of Methyltransferases (AID 1745852); conditions: MTase-Glo luminescence, SAH detection, recombinant enzyme; measured here: COMT max response; stronger effect = lower value
# [8] = target: Guanidinoacetate N-methyltransferase (Homo sapiens) (UniProt Q14353); test: as above; conditions: MTase-Glo luminescence, SAH detection, recombinant enzyme; activity change, negative = inhibition: at 57.3 µM (top of the series) unless noted
# Chain of Rap guanine nucleotide exchange factor 4 (Homo sapiens) (Q8WZA2 whole entry, looked up): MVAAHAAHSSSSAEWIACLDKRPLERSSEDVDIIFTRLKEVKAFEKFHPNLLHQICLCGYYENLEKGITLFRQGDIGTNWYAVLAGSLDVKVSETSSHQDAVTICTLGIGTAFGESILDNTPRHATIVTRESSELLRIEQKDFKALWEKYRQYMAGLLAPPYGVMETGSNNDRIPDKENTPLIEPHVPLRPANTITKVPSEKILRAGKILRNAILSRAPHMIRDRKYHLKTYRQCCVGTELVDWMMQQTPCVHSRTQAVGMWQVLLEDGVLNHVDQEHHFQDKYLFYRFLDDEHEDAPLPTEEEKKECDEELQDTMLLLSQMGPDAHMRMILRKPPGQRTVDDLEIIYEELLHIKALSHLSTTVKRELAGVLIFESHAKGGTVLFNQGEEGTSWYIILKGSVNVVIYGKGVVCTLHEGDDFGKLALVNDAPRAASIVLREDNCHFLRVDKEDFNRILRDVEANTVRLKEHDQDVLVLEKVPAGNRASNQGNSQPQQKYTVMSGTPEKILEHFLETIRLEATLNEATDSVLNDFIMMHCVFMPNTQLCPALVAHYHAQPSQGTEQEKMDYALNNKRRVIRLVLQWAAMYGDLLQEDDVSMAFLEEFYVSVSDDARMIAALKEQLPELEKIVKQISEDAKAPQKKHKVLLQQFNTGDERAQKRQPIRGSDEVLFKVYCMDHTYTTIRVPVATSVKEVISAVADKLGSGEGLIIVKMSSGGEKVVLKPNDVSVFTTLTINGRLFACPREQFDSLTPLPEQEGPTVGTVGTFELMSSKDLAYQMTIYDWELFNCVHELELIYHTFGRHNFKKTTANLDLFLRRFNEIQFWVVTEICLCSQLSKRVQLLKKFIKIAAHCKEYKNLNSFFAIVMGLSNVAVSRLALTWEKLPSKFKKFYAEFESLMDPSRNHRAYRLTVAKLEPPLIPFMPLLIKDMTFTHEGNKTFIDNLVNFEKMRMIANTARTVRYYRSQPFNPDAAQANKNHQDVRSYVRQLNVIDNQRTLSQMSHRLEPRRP
# Chain of Catechol O-methyltransferase (Homo sapiens) (P21964 whole entry, looked up): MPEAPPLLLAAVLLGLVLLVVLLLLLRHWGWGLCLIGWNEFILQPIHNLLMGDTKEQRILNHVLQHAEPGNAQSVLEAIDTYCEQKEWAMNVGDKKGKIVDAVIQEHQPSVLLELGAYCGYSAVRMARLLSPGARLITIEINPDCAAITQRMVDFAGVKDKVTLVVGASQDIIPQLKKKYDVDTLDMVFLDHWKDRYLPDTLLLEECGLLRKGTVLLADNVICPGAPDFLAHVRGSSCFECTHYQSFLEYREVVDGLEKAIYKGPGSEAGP
# Chain of Rap guanine nucleotide exchange factor 3 (Homo sapiens) (O95398 whole entry, looked up): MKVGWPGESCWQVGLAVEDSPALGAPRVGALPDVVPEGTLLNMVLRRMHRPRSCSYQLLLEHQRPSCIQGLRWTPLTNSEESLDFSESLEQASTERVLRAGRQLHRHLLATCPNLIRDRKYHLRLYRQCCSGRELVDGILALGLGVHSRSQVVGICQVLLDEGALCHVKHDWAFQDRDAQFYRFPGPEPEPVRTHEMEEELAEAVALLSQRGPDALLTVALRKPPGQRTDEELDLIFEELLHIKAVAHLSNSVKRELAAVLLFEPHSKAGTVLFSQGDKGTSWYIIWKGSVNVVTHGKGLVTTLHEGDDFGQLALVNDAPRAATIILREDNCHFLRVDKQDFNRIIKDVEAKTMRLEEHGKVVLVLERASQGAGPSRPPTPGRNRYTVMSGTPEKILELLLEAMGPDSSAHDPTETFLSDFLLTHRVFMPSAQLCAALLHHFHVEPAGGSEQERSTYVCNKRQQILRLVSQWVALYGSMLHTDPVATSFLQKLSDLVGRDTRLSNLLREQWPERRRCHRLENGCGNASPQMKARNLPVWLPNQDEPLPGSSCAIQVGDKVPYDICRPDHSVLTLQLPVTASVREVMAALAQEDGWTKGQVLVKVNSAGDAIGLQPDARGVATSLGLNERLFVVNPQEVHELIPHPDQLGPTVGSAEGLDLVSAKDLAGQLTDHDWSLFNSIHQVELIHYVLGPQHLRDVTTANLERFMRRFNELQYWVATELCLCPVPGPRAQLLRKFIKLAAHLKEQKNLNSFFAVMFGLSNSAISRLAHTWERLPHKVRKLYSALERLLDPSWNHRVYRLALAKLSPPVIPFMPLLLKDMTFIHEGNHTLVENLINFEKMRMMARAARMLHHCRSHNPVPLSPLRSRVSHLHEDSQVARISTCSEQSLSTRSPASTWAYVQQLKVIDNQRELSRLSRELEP
compound,measurement,setting,value
CCc1c2c(nc3ccc(O)cc13)-c1cc3c(c(=O)n1C2)COC(=O)[C@]3(O)CC,Potency,[1],inactive
same,Potency,[2],8.3 nM (active)
same,Potency,[3],4.7 nM (active)
COc1cc2c(Nc3ccc(NC(=O)c4ccccc4)cc3)ncnc2cc1OCCCN1CCOCC1,Potency,[1],inactive
same,Potency,[2],5.15 µM (active) and 4.68 µM (active)
same,Potency,[3],5.15 µM (active) and 934 nM (active)
CN(c1ncccc1CNc1nc(Nc2ccc3c(c2)CC(=O)N3)ncc1C(F)(F)F)S(C)(=O)=O,Potency,[1],inactive
same,Potency,[2],5170 nM (active)
same,Potency,[3],8330 nM (active)
Cc1nc2cnc3ccc(C#Cc4cccnc4)cc3c2n1-c1ccc(C(C)(C)C#N)cc1,Potency,[1],inactive
same,Potency,[2],7.31 µM (active) and 148 nM (active)
same,Potency,[3],8.2 µM (active) and 148 nM (active)
CC(C)(C)c1cc(NC(=O)Nc2ccc(-c3cn4c(n3)sc3cc(OCCN5CCOCC5)ccc34)cc2)no1,Potency,[1],inactive
same,Potency,[2],inactive
same,Potency,[3],inactive
O=c1[nH]c(=O)n(C2CCCO2)cc1F (centres undefined),Potency,[1],inactive
same,Potency,[2],inactive
same,Potency,[3],inactive
Clc1ccc2ncc(-c3cccc(NC4CNC4)n3)n2c1,Potency,[1],inactive
same,Potency,[2],inactive
same,Potency,[3],inactive
C[C@]12CC[C@H](O)CC1=CCC1C2CC[C@]2(C)C(n3cnc4ccccc43)=CCC12 (some centres undefined),Potency,[1],inactive
same,Potency,[2],inactive
same,Potency,[3],inactive
C[C@@]12O[C@@H](C[C@]1(O)CO)n1c3ccccc3c3c4c(c5c6ccccc6n2c5c31)CNC4=O,Potency,[1],inactive
same,Potency,[2],66.1 nM (active)
same,Potency,[3],66.1 nM (active)
CC(C)c1ccc(Cn2ccc3c4c(N)nc(NC5CC5)nc4ccc32)cc1,Potency,[1],inactive
same,Potency,[2],372 nM (active)
same,Potency,[3],417 nM (active)
Cc1nc(N)ncc1-c1nc(N2CCOCC2)c2sc(C(C)(C)O)cc2n1,Potency,[1],inactive
same,Potency,[2],81.7 nM (active) and 590 nM (active)
same,Potency,[3],115 nM (active) and 468 nM (active)
CC[C@H](CO)Nc1nc(NCc2ccccc2)c2ncn(C(C)C)c2n1,Potency,[1],inactive
same,Potency,[2],14800 nM (active)
same,Potency,[3],13200 nM (active)
Cc1cc(Nc2cc(NC(=O)c3c(Cl)cccc3Cl)ccn2)nc(N)n1,Potency,[1],inactive
same,Potency,[2],417 nM (active)
same,Potency,[3],291 nM (active)
CN1c2cc(O)c(N=NC(N)=O)cc2CC1S(=O)(=O)O (centres undefined),Potency,[1],inactive
same,Potency,[2],inactive
same,Potency,[3],inactive
CC(=O)Nc1sc2c(c1-c1nc3ccccc3s1)CNC2,Potency,[1],inactive
same,Potency,[2],2900 nM (active)
same,Potency,[3],2900 nM (active)
Cc1c(NC(=O)OC[C@@H]2COCCN2)cn2ncnc(Nc3ccc4c(cnn4Cc4cccc(F)c4)c3)c12,Potency,[1],inactive
same,Potency,[2],16600 nM (active)
same,Potency,[3],14800 nM (active)
Nc1cc(C(F)(F)F)c(-c2cc(N3CCOCC3)nc(N3CCOCC3)n2)cn1,Potency,[1],inactive
same,Potency,[2],578 nM (active) and 1.18 µM (active)
same,Potency,[3],728 nM (active) and 934 nM (active)
Cn1c(=O)n(-c2ccc(C(C)(C)C#N)cc2)c2c3cc(-c4cnc5ccccc5c4)ccc3ncc21,Potency,[1],inactive
same,Potency,[2],103 nM (active) and 38.2 nM (active)
same,Potency,[3],91.6 nM (active) and 42.8 nM (active)
Nc1ccccc1NC(=O)c1ccc(CNC(=O)OCc2cccnc2)cc1,Potency,[1],inactive
same,Potency,[2],578 nM (active) and 742 nM (active)
same,Potency,[3],459 nM (active) and 662 nM (active)
O=C(O)c1ccc2cc(-c3ccc(O)c(C45CC6CC(CC(C6)C4)C5)c3)ccc2c1,Potency,[1],inactive
same,Potency,[2],934 nM (active)
same,Potency,[3],590 nM (active)
CCN(CC)CCCCNc1ncc2cc(-c3cc(OC)cc(OC)c3)c(NC(=O)NC(C)(C)C)nc2n1,Potency,[1],inactive
same,Potency,[2],16.4 µM (active) and 14.8 µM (active)
same,Potency,[3],14.6 µM (active) and 14.8 µM (active)
CN1CCN(c2ccc3nc(-c4c(N)c5c(F)cccc5[nH]c4=O)[nH]c3c2)CC1,Potency,[1],inactive
same,Potency,[2],1.3 µM (active) and 742 nM (active)
same,Potency,[3],1.16 µM (active) and 742 nM (active)
COc1cc(OC2CCN(C)CC2)ccc1Nc1ncc2c(n1)n(C1CCCC1)c(=O)n2C,Potency,[1],inactive
same,Potency,[2],5250 nM (active)
same,Potency,[3],3720 nM (active)
CC(C)(C)NC(=O)[C@H]1CN(Cc2cccnc2)CCN1C[C@@H](O)C[C@@H](Cc1ccccc1)C(=O)N[C@H]1c2ccccc2C[C@H]1O,Potency,[1],inactive
same,outcome,[4],inactive
same,outcome,[5],inactive
same,Potency,[6],44100 nM (active)
O=C(c1cncc(Br)c1)N1CCC(N2CCCC2)CC1,Potency,[2],inactive
same,Potency,[3],inactive
N#Cc1c(O)c2c(-c3ccc(-c4ccccc4O)cc3)csc2[nH]c1=O,Potency,[2],inactive
same,Potency,[3],inactive
same,activity,[7],1.41%
same,"activity change, negative = inhibition",[8],0%
